# Assay results reported in the supplement of paper PMC12282887.
# ± gives the standard deviation of the averaged measurements.
# What was measured:
# Test in all cases: promoter activity interaction Z-score (Lux/OD deviation from empty-vector control); higher = stronger promoter induction by the compound
# [1] = system: E. coli BW25113 acrABp lux reporter
# How it was run: (§1)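 Four 1:2 dilutions of each compound were tested in biological duplicates on E. coli BW25113 carrying low-copy luxCDABE promoter reporters, either wild type or deleted for one of three genes. Cultures of 40 µl LB Lennox in 384-well plates were kept at 37°C and read for OD600 and luminescence every 30 min for 12 h. Integration windows were 0–8 h for wild type and 1–9 h for deletion strains, and wells under 10% of the median growth value were discarded. The score is a Z-transformed residual of growth-normalised luminescence relative to a control fit.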
# [2] = system: E. coli BW25113 micFp lux reporter
# How it was run: as §1
# [3] = system: E. coli BW25113 ompFp lux reporter
# How it was run: as §1
# [4] = system: E. coli BW25113 robp lux reporter
# How it was run: as §1
# [5] = system: E. coli BW25113 soxSp lux reporter
# How it was run: as §1
# [6] = system: E. coli BW25113 tolCp lux reporter
# How it was run: as §1
# [7] = 22.7 µg/ml, genetic background: wild type
# [8] = 22.7 µg/ml, genetic background: ΔmarA
# [9] = 22.7 µg/ml, genetic background: Δrob
# [10] = 22.7 µg/ml, genetic background: ΔsoxS
# [11] = 45.3 µg/ml, genetic background: wild type
# [12] = 45.3 µg/ml, genetic background: ΔmarA
# [13] = 45.3 µg/ml, genetic background: Δrob
# [14] = 45.3 µg/ml, genetic background: ΔsoxS
# [15] = 90.6 µg/ml, genetic background: wild type
# [16] = 90.6 µg/ml, genetic background: ΔmarA
# [17] = 90.6 µg/ml, genetic background: Δrob
# [18] = 90.6 µg/ml, genetic background: ΔsoxS
# [19] = 181.2 µg/ml, genetic background: wild type
# [20] = 181.2 µg/ml, genetic background: ΔmarA
# [21] = 181.2 µg/ml, genetic background: Δrob
# [22] = 181.2 µg/ml, genetic background: ΔsoxS
compound,measurement,setting,value
C[C@]12CCC(=O)C=C1CC[C@@H]1[C@@H]2[C@@H](O)C[C@@]2(C)[C@H]1CC[C@]2(O)C(=O)CO [Hydrocortisone],promoter activity interaction Z-score,[1]; [7],0.0762 ± 0.23
same,promoter activity interaction Z-score,[1]; [8],1.29 ± 0.12
same,promoter activity interaction Z-score,[1]; [9],0.155 ± 0.043
same,promoter activity interaction Z-score,[1]; [10],-0.247 ± 0.36
same,promoter activity interaction Z-score,[1]; [11],-0.118 ± 0.13
same,promoter activity interaction Z-score,[1]; [12],-0.299 ± 0.39
same,promoter activity interaction Z-score,[1]; [13],-0.0995 ± 0.075
same,promoter activity interaction Z-score,[1]; [14],-0.18 ± 0.021
same,promoter activity interaction Z-score,[1]; [15],-0.0327 ± 0.25
same,promoter activity interaction Z-score,[1]; [16],0.944 ± 0.81
same,promoter activity interaction Z-score,[1]; [17],-0.203 ± 0.1
same,promoter activity interaction Z-score,[1]; [18],-0.563 ± 0.76
same,promoter activity interaction Z-score,[1]; [19],-0.103 ± 0.25
same,promoter activity interaction Z-score,[1]; [20],0.322 ± 0.17
same,promoter activity interaction Z-score,[1]; [21],-0.0446 ± 0.063
same,promoter activity interaction Z-score,[1]; [22],-0.63 ± 0.4
same,promoter activity interaction Z-score,[2]; [7],-0.121 ± 0.17
same,promoter activity interaction Z-score,[2]; [8],-0.0598 ± 0.096
same,promoter activity interaction Z-score,[2]; [9],0.0274 ± 0.19
same,promoter activity interaction Z-score,[2]; [10],-0.338 ± 0.18
same,promoter activity interaction Z-score,[2]; [11],-0.199 ± 0.022
same,promoter activity interaction Z-score,[2]; [12],-0.00993 ± 0.17
same,promoter activity interaction Z-score,[2]; [13],-0.112 ± 0.071
same,promoter activity interaction Z-score,[2]; [14],-0.292 ± 0.17
same,promoter activity interaction Z-score,[2]; [15],-0.0486 ± 0.33
same,promoter activity interaction Z-score,[2]; [16],0.0152 ± 0.072
same,promoter activity interaction Z-score,[2]; [17],-0.0859 ± 0.072
same,promoter activity interaction Z-score,[2]; [18],-0.443 ± 0.012
same,promoter activity interaction Z-score,[2]; [19],-0.162 ± 0.41
same,promoter activity interaction Z-score,[2]; [20],0.0829 ± 0.11
same,promoter activity interaction Z-score,[2]; [21],0.0154 ± 0.043
same,promoter activity interaction Z-score,[2]; [22],-0.487 ± 0.11
same,promoter activity interaction Z-score,[3]; [7],-0.318 ± 0.33
same,promoter activity interaction Z-score,[3]; [8],-1.05 ± 0.19
same,promoter activity interaction Z-score,[3]; [9],-0.188 ± 0.34
same,promoter activity interaction Z-score,[3]; [10],-0.146 ± 0.36
same,promoter activity interaction Z-score,[3]; [11],-0.51 ± 0.41
same,promoter activity interaction Z-score,[3]; [12],-0.8954 ± 0.0059
same,promoter activity interaction Z-score,[3]; [13],-0.15 ± 0.053
same,promoter activity interaction Z-score,[3]; [14],-0.152 ± 0.059
same,promoter activity interaction Z-score,[3]; [15],-0.587 ± 0.064
same,promoter activity interaction Z-score,[3]; [16],-0.994 ± 0.16
same,promoter activity interaction Z-score,[3]; [17],-0.657 ± 0.24
same,promoter activity interaction Z-score,[3]; [18],-1.03 ± 0.14
same,promoter activity interaction Z-score,[3]; [19],-0.507 ± 0.061
same,promoter activity interaction Z-score,[3]; [20],-0.698 ± 0.09
same,promoter activity interaction Z-score,[3]; [21],-0.507 ± 0.34
same,promoter activity interaction Z-score,[3]; [22],-0.928 ± 0.4
same,promoter activity interaction Z-score,[4]; [7],0.0773 ± 1.2
same,promoter activity interaction Z-score,[4]; [8],0.0463 ± 0.066
same,promoter activity interaction Z-score,[4]; [9],0.694 ± 1.1
same,promoter activity interaction Z-score,[4]; [10],-0.236 ± 0.064
same,promoter activity interaction Z-score,[4]; [11],-0.333 ± 0.93
same,promoter activity interaction Z-score,[4]; [12],0.247 ± 0.23
same,promoter activity interaction Z-score,[4]; [13],0.312 ± 0.14
same,promoter activity interaction Z-score,[4]; [14],0.174 ± 0.55
same,promoter activity interaction Z-score,[4]; [15],-0.0645 ± 0.73
same,promoter activity interaction Z-score,[4]; [16],-0.315 ± 0.028
same,promoter activity interaction Z-score,[4]; [17],0.1 ± 1.2
same,promoter activity interaction Z-score,[4]; [18],-0.777 ± 0.35
same,promoter activity interaction Z-score,[4]; [19],-0.438 ± 0.64
same,promoter activity interaction Z-score,[4]; [20],-0.167 ± 0.27
same,promoter activity interaction Z-score,[4]; [21],0.558 ± 0.36
same,promoter activity interaction Z-score,[4]; [22],0.106 ± 1
same,promoter activity interaction Z-score,[5]; [7],0.274 ± 0.098
same,promoter activity interaction Z-score,[5]; [8],-0.206 ± 0.075
same,promoter activity interaction Z-score,[5]; [9],0.0559 ± 0.11
same,promoter activity interaction Z-score,[5]; [10],-0.266 ± 0.045
same,promoter activity interaction Z-score,[5]; [11],0.0799 ± 0.065
same,promoter activity interaction Z-score,[5]; [12],-0.198 ± 0.084
same,promoter activity interaction Z-score,[5]; [13],0.0141 ± 0.1
same,promoter activity interaction Z-score,[5]; [14],-0.247 ± 0.054
same,promoter activity interaction Z-score,[5]; [15],-0.0463 ± 0.13
same,promoter activity interaction Z-score,[5]; [16],-0.321 ± 0.095
same,promoter activity interaction Z-score,[5]; [17],-0.185 ± 0.0079
same,promoter activity interaction Z-score,[5]; [18],-0.58 ± 0.1
same,promoter activity interaction Z-score,[5]; [19],-0.0782 ± 0.16
same,promoter activity interaction Z-score,[5]; [20],-0.3408 ± 0.003
same,promoter activity interaction Z-score,[5]; [21],-0.284 ± 0.044
same,promoter activity interaction Z-score,[5]; [22],-0.743 ± 0.29
same,promoter activity interaction Z-score,[6]; [7],0.184 ± 0.076
same,promoter activity interaction Z-score,[6]; [8],0.724 ± 1.1
same,promoter activity interaction Z-score,[6]; [9],0.231 ± 1.1
same,promoter activity interaction Z-score,[6]; [10],-0.0445 ± 0.42
same,promoter activity interaction Z-score,[6]; [11],-0.258 ± 0.085
same,promoter activity interaction Z-score,[6]; [12],0.509 ± 1.2
same,promoter activity interaction Z-score,[6]; [13],0.65 ± 0.86
same,promoter activity interaction Z-score,[6]; [14],-1.3 ± 0.73
same,promoter activity interaction Z-score,[6]; [15],0.153 ± 0.86
same,promoter activity interaction Z-score,[6]; [16],0.621 ± 0.97
same,promoter activity interaction Z-score,[6]; [17],0.0433 ± 0.14
same,promoter activity interaction Z-score,[6]; [18],-0.413 ± 0.29
same,promoter activity interaction Z-score,[6]; [19],-0.363 ± 0.23
same,promoter activity interaction Z-score,[6]; [20],0.0951 ± 0.92
same,promoter activity interaction Z-score,[6]; [21],0.261 ± 1.6
same,promoter activity interaction Z-score,[6]; [22],0.18 ± 0.34
